Experimental data reported in PubChem BioAssay (NCI).
This is part of a sample that, as a whole, favours compounds with a hit. Of some 83,000 tested, about 20% had one in any assay.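 In brief: 96-well plates, 48 h treatment, single concentration, percent growth endpoint.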 Calls of active or inactive are those of the source. The calls were made as follows: active = growth percent below 10; inactive = the rest.

What was measured:
Experiment in all cases: NCI-60 one-dose screen, 48 h (100 = growth as untreated, 0 = no growth, -100 = all killed)
Conditions in all cases: 10 µM unless noted
SK-MEL-2 melanoma = system: SK-MEL-2 melanoma
EKVX NSCLC = system: EKVX NSCLC
UO-31 renal = system: UO-31 renal
TK-10 renal = system: TK-10 renal
ACHN renal = system: ACHN renal
CAKI-1 renal = system: CAKI-1 renal
A498 renal = system: A498 renal
CCRF-CEM leukemia = system: CCRF-CEM leukemia
MOLT-4 leukemia = system: MOLT-4 leukemia
SR leukemia = system: SR leukemia
RPMI-8226 leukemia = system: RPMI-8226 leukemia
OVCAR-8 ovarian = system: OVCAR-8 ovarian
SK-OV-3 ovarian = system: SK-OV-3 ovarian
IGROV1 ovarian = system: IGROV1 ovarian
OVCAR-3 ovarian = system: OVCAR-3 ovarian
HS 578T breast = system: HS 578T breast
NCI/ADR-RES ovarian = system: NCI/ADR-RES ovarian
SN12C renal = system: SN12C renal
OVCAR-5 ovarian = system: OVCAR-5 ovarian
OVCAR-4 ovarian = system: OVCAR-4 ovarian

Measured: growth

CCOC(=O)c1ccc(NC(C)=O)o1
inactive: SK-MEL-2 melanoma 99.6% | EKVX NSCLC 111% | UO-31 renal 87.4% | TK-10 renal 100% | ACHN renal 108% | CAKI-1 renal 103% | A498 renal 63% | CCRF-CEM leukemia 98.8% | MOLT-4 leukemia 79.1% | SR leukemia 79.3% | RPMI-8226 leukemia 103% | OVCAR-8 ovarian 91.3% | SK-OV-3 ovarian 92.1% | IGROV1 ovarian 108% | OVCAR-3 ovarian 113% | HS 578T breast 89.6% | NCI/ADR-RES ovarian 97.5%

O=S(Cc1ccccc1)/C(=C/NC(=S)Nc1ccccc1)c1ccccc1 (centres undefined)
inactive: SK-MEL-2 melanoma 104% | EKVX NSCLC 102% | SN12C renal 109% | TK-10 renal 119% | ACHN renal 97.2% | CAKI-1 renal 94.8% | CCRF-CEM leukemia 102% | MOLT-4 leukemia 103% | RPMI-8226 leukemia 103% | OVCAR-8 ovarian 107% | OVCAR-5 ovarian 99% | OVCAR-4 ovarian 98.3% | SK-OV-3 ovarian 91.4% | IGROV1 ovarian 97.6% | OVCAR-3 ovarian 105% | HS 578T breast 114% | NCI/ADR-RES ovarian 98.4%

Cc1ccc(S(=O)(=O)NC(=O)NCCSSCCNC(=O)NS(=O)(=O)c2ccc(C)cc2)cc1
inactive: SK-MEL-2 melanoma 112% | SN12C renal 100% | UO-31 renal 90.3% | TK-10 renal 102% | ACHN renal 96.2% | CAKI-1 renal 96.5% | A498 renal 93.1% | CCRF-CEM leukemia 99.1% | MOLT-4 leukemia 110% | SR leukemia 107% | RPMI-8226 leukemia 99.8% | OVCAR-8 ovarian 106% | OVCAR-5 ovarian 93.6% | OVCAR-4 ovarian 112% | SK-OV-3 ovarian 116% | IGROV1 ovarian 101% | OVCAR-3 ovarian 109% | HS 578T breast 97.5% | NCI/ADR-RES ovarian 111%

C[C@H](CCC[C@H](C)OS(=O)(=O)c1ccccc1)OS(=O)(=O)c1ccccc1
inactive: SK-MEL-2 melanoma 98.8% | EKVX NSCLC 95.2% | UO-31 renal 78.8% | TK-10 renal 103% | ACHN renal 106% | CAKI-1 renal 92.6% | A498 renal 133% | CCRF-CEM leukemia 120% | MOLT-4 leukemia 115% | RPMI-8226 leukemia 121% | OVCAR-8 ovarian 101% | OVCAR-5 ovarian 115% | OVCAR-4 ovarian 103% | SK-OV-3 ovarian 101% | IGROV1 ovarian 73% | OVCAR-3 ovarian 109% | HS 578T breast 105% | NCI/ADR-RES ovarian 116%

CC(=O)Nc1ccc(C(=O)c2ccc(S(=O)(=O)Nc3ccccc3)cc2)cc1
inactive: SK-MEL-2 melanoma 80.6% | EKVX NSCLC 105% | UO-31 renal 85.7% | ACHN renal 104% | CAKI-1 renal 106% | A498 renal 79.2% | CCRF-CEM leukemia 82.8% | MOLT-4 leukemia 102% | SR leukemia 105% | RPMI-8226 leukemia 68.1% | OVCAR-8 ovarian 84% | OVCAR-4 ovarian 95.5% | SK-OV-3 ovarian 104% | OVCAR-3 ovarian 105% | HS 578T breast 127% | NCI/ADR-RES ovarian 30.6%

Cc1[nH]nc(C(N)=O)c1[N+](=O)[O-]
inactive: SK-MEL-2 melanoma 119% | SN12C renal 98.4% | UO-31 renal 96.8% | TK-10 renal 106% | ACHN renal 99.3% | CAKI-1 renal 102% | A498 renal 78.4% | CCRF-CEM leukemia 105% | MOLT-4 leukemia 109% | SR leukemia 84.7% | RPMI-8226 leukemia 96.3% | OVCAR-8 ovarian 108% | OVCAR-5 ovarian 104% | OVCAR-4 ovarian 122% | SK-OV-3 ovarian 101% | IGROV1 ovarian 115% | OVCAR-3 ovarian 101% | HS 578T breast 87.7% | NCI/ADR-RES ovarian 102%

Nc1cc(N)ncn1
inactive: SK-MEL-2 melanoma 113% | SN12C renal 97.1% | UO-31 renal 94% | TK-10 renal 102% | ACHN renal 102% | CAKI-1 renal 102% | A498 renal 93.8% | CCRF-CEM leukemia 99.2% | MOLT-4 leukemia 93.5% | SR leukemia 93.9% | RPMI-8226 leukemia 105% | OVCAR-8 ovarian 116% | OVCAR-5 ovarian 96.5% | OVCAR-4 ovarian 99% | SK-OV-3 ovarian 125% | IGROV1 ovarian 101% | OVCAR-3 ovarian 112% | HS 578T breast 96.2% | NCI/ADR-RES ovarian 97.6%

C/C(O)=C(/C=N\C(=S)Nc1ccc(S(=O)(=O)Nc2nccs2)cc1)C(=O)Nc1ccccc1C
inactive: SK-MEL-2 melanoma 115% | SN12C renal 87.5% | UO-31 renal 93.2% | TK-10 renal 111% | ACHN renal 99.9% | CAKI-1 renal 91.9% | A498 renal 60.5% | CCRF-CEM leukemia 87.4% | MOLT-4 leukemia 83.7% | SR leukemia 79.1% | RPMI-8226 leukemia 86.3% | OVCAR-8 ovarian 87.7% | OVCAR-5 ovarian 103% | OVCAR-4 ovarian 98.7% | SK-OV-3 ovarian 100% | IGROV1 ovarian 106% | OVCAR-3 ovarian 97% | HS 578T breast 84.1% | NCI/ADR-RES ovarian 105%

COc1cc(C(=O)O)c(O)c(C(C)(C)C)c1
inactive: SK-MEL-2 melanoma 106% | EKVX NSCLC 102% | UO-31 renal 92.9% | TK-10 renal 105% | ACHN renal 109% | CAKI-1 renal 102% | A498 renal 96.3% | MOLT-4 leukemia 98.1% | SR leukemia 119% | RPMI-8226 leukemia 106% | OVCAR-8 ovarian 104% | OVCAR-5 ovarian 99.2% | OVCAR-4 ovarian 109% | SK-OV-3 ovarian 103% | IGROV1 ovarian 107% | OVCAR-3 ovarian 104% | HS 578T breast 105% | NCI/ADR-RES ovarian 106%

COCC(N)=O
inactive: SK-MEL-2 melanoma 95.9% | EKVX NSCLC 109% | UO-31 renal 85.2% | TK-10 renal 102% | ACHN renal 102% | CAKI-1 renal 104% | A498 renal 96.6% | MOLT-4 leukemia 98.5% | SR leukemia 98.3% | RPMI-8226 leukemia 103% | OVCAR-8 ovarian 108% | OVCAR-4 ovarian 120% | SK-OV-3 ovarian 105% | IGROV1 ovarian 114% | OVCAR-3 ovarian 106% | HS 578T breast 103% | NCI/ADR-RES ovarian 111%

CCC(/C=C\C(C)=O)CC
inactive: SK-MEL-2 melanoma 112% | SN12C renal 98.3% | UO-31 renal 92.3% | TK-10 renal 102% | ACHN renal 102% | CAKI-1 renal 100% | A498 renal 90.4% | CCRF-CEM leukemia 105% | MOLT-4 leukemia 112% | SR leukemia 101% | RPMI-8226 leukemia 97.6% | OVCAR-8 ovarian 103% | OVCAR-5 ovarian 104% | OVCAR-4 ovarian 86.5% | SK-OV-3 ovarian 110% | IGROV1 ovarian 115% | OVCAR-3 ovarian 122% | HS 578T breast 102% | NCI/ADR-RES ovarian 105%

Cc1ccccc1CC(N)C(=O)O (centres undefined)
inactive: SK-MEL-2 melanoma 109% | EKVX NSCLC 103% | UO-31 renal 91.7% | TK-10 renal 115% | ACHN renal 100% | CAKI-1 renal 96.6% | CCRF-CEM leukemia 110% | MOLT-4 leukemia 109% | RPMI-8226 leukemia 109% | OVCAR-8 ovarian 104% | OVCAR-5 ovarian 116% | OVCAR-4 ovarian 103% | SK-OV-3 ovarian 104% | IGROV1 ovarian 109% | OVCAR-3 ovarian 104% | HS 578T breast 114% | NCI/ADR-RES ovarian 114%

C=CC(C)C(C)(C)O (centres undefined)
inactive: SK-MEL-2 melanoma 100% | EKVX NSCLC 105% | UO-31 renal 87.2% | TK-10 renal 104% | ACHN renal 106% | CAKI-1 renal 94.5% | A498 renal 91.4% | MOLT-4 leukemia 95.2% | SR leukemia 97.6% | RPMI-8226 leukemia 109% | OVCAR-8 ovarian 108% | OVCAR-5 ovarian 98.7% | OVCAR-4 ovarian 113% | SK-OV-3 ovarian 106% | IGROV1 ovarian 102% | OVCAR-3 ovarian 102% | HS 578T breast 96.3% | NCI/ADR-RES ovarian 98.3%

CCOC(=O)C1(N)CCCCC1
inactive: SK-MEL-2 melanoma 106% | EKVX NSCLC 97.5% | UO-31 renal 79.6% | TK-10 renal 96.3% | ACHN renal 104% | CAKI-1 renal 88.2% | A498 renal 173% | CCRF-CEM leukemia 98.1% | MOLT-4 leukemia 107% | RPMI-8226 leukemia 110% | OVCAR-8 ovarian 107% | OVCAR-5 ovarian 94.6% | OVCAR-4 ovarian 121% | SK-OV-3 ovarian 100% | IGROV1 ovarian 85.4% | OVCAR-3 ovarian 112% | NCI/ADR-RES ovarian 98.7%

O=C(O)CSCC(=O)Nc1cc(C(F)(F)F)ccc1Cl
inactive: SK-MEL-2 melanoma 111% | EKVX NSCLC 105% | SN12C renal 102% | TK-10 renal 110% | ACHN renal 106% | CAKI-1 renal 89.4% | CCRF-CEM leukemia 101% | MOLT-4 leukemia 109% | RPMI-8226 leukemia 106% | OVCAR-8 ovarian 107% | OVCAR-5 ovarian 104% | OVCAR-4 ovarian 119% | SK-OV-3 ovarian 109% | IGROV1 ovarian 112% | OVCAR-3 ovarian 113% | HS 578T breast 101% | NCI/ADR-RES ovarian 117%

CCOC(=O)CNC(=O)Sc1ccc(C(C)(C)C)cc1
inactive: SK-MEL-2 melanoma 87.1% | EKVX NSCLC 111% | UO-31 renal 64.2% | TK-10 renal 96% | ACHN renal 101% | CAKI-1 renal 100% | A498 renal 119% | MOLT-4 leukemia 32.5% | OVCAR-8 ovarian 94% | OVCAR-5 ovarian 123% | OVCAR-4 ovarian 89.7% | SK-OV-3 ovarian 116% | IGROV1 ovarian 74.9% | OVCAR-3 ovarian 104% | HS 578T breast 99.2% | NCI/ADR-RES ovarian 102%

CCC1CCC(C)NC1 (centres undefined)
inactive: SK-MEL-2 melanoma 115% | EKVX NSCLC 92.5% | UO-31 renal 93.5% | TK-10 renal 97.3% | ACHN renal 102% | CAKI-1 renal 102% | A498 renal 65.6% | MOLT-4 leukemia 105% | SR leukemia 109% | RPMI-8226 leukemia 98.6% | OVCAR-5 ovarian 107% | OVCAR-4 ovarian 107% | SK-OV-3 ovarian 111% | IGROV1 ovarian 110% | OVCAR-3 ovarian 104% | HS 578T breast 95.7% | NCI/ADR-RES ovarian 101%

C=COC(=O)C(C)(C)C
inactive: SK-MEL-2 melanoma 94.7% | SN12C renal 93.6% | UO-31 renal 84.5% | TK-10 renal 98.6% | ACHN renal 108% | CAKI-1 renal 92.2% | A498 renal 95.1% | CCRF-CEM leukemia 91.9% | MOLT-4 leukemia 92.5% | SR leukemia 91.2% | RPMI-8226 leukemia 99.2% | OVCAR-8 ovarian 107% | OVCAR-5 ovarian 106% | OVCAR-4 ovarian 108% | SK-OV-3 ovarian 107% | IGROV1 ovarian 96.7% | OVCAR-3 ovarian 107% | HS 578T breast 101% | NCI/ADR-RES ovarian 101%
